Laboratory results as given in the supplement of paper PMC10338343.
± gives the standard deviation.

The sequences below were run on MILI (PIWIL2) piRISC loaded with L1MC piRNA (26 nt) (assay: pre-steady-state target cleavage rate (min^-1); guide: L1MC piRNA 5'p-UAACUAAAUACUAUGCAAGCUGUAGG; MIWI and MILI are mouse PIWI proteins and EfPiwi is from a freshwater sponge; tags in brackets are library labels; higher = faster piRNA-guided slicing of the target). Conditions: auxiliary factor: none (no GTSF1).
Summary of the method: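 With or without 500 nM GTSF1 partner protein, 1 nM active affinity-purified piRISC carrying one synthetic guide was mixed with 0.1 nM transcribed, DNA-blocked target RNA library in HEPES–potassium acetate buffer at 33 °C for 0–8 or 0–960 min. Uncleaved targets were sequenced and normalised to depth and to weakly complementary targets, three trials were pooled, and k3 was capped at 0.0001 min^-1. The pre-steady-state cleavage rate came from a burst-and-steady-state fit.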

pre-steady-state target cleavage rate, 0.00364 ± 0.0031:
UCCUGGAUGUCGUUGCAUAGUUAUUAGUUA

pre-steady-state target cleavage rate, < 0.0001:
UCCUGGAUGUCGAUCCAUAGUAUUUUGUUA
UCCUGGAUGUCGAACCAUAGUAUUAAGUAA
UCCUGGAUGUCGAACGUAUCUAUAAAGUUA
UCCUGGAUGUCGAACGUAUCUAUUAAGUUA
UCCUGGAUGUCGAUGCAUACUAUUUAGUAA
